Measured values from the supplement of paper PMC6555819.

What was measured:
Experiment in all cases: PBM binding z-score (relative to random genomic background probes); higher = stronger binding; sequences stand for … in GC…GCGATTGACAGCGTAGAATGAAGG
[1] = tested on: FXR:RXRa (NR concentration 270 nM, RXRa partner concentration 90 nM)
Method in brief: (§1)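 On custom Agilent 4×180K arrays, double-stranded probes with 34-nt variable regions carried direct-repeat seeds, single-nucleotide variants, half-site ablations or random human genomic background. Ligand-free nuclear receptor dimers were applied for 1 h, and binding was read with antibodies against each partner (one per run). Binding z-scores come from regression-normalized fluorescence, with the random background probes as reference.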

[2] = tested on: LXRa:RXRa (NR concentration 270 nM, RXRa partner concentration 90 nM)
Method in brief: as §1

[3] = tested on: LXRa homodimer (NR concentration 270 nM)
Method in brief: as §1

[4] = tested on: LXRb:RXRa (NR concentration 270 nM, RXRa partner concentration 90 nM)
Method in brief: as §1

[5] = tested on: LXRb homodimer (NR concentration 270 nM)
Method in brief: as §1

[6] = tested on: PPARa:RXRa (NR concentration 270 nM, RXRa partner concentration 90 nM)
Method in brief: as §1

[7] = tested on: PPARg:RXRa 270nM:90nM, anti-RXR (NR concentration 270 nM, RXRa partner concentration 90 nM)
Method in brief: as §1

[8] = tested on: PPARg:RXRa 30nM:10nM, anti-RXR (NR concentration 30 nM, RXRa partner concentration 10 nM)
Method in brief: as §1

[9] = tested on: PPARg:RXRa 90nM:30nM, anti-RXR (NR concentration 90 nM, RXRa partner concentration 30 nM)
Method in brief: as §1

[10] = tested on: PPARg:RXRa DBDmut IVT, anti-RXR (DBD mutation: RXRa K156A/R161A, NR concentration 270 nM, RXRa partner concentration 90 nM)
Method in brief: as §1

[11] = tested on: PPARg:RXRa IVT, anti-PPARg (NR concentration 270 nM, RXRa partner concentration 90 nM)
Method in brief: as §1

[12] = tested on: PPARg DBDmut:RXRa IVT, anti-PPARg (DBD mutation: PPARg1 K132A/R137A, NR concentration 270 nM, RXRa partner concentration 90 nM)
Method in brief: as §1

[13] = tested on: PPARg DBDmut IVT, anti-PPARg (DBD mutation: PPARg1 K132A/R137A, NR concentration 270 nM)
Method in brief: as §1

[14] = tested on: PPARg homodimer (NR concentration 180 nM)
Method in brief: as §1

[15] = tested on: PXR:RXRa (NR concentration 270 nM, RXRa partner concentration 90 nM)
Method in brief: as §1

[16] = tested on: PXR homodimer (NR concentration 270 nM)
Method in brief: as §1

[17] = tested on: RARa:RXR (NR concentration 270 nM, RXRa partner concentration 90 nM)
Method in brief: as §1

[18] = tested on: RARa homodimer (NR concentration 270 nM)
Method in brief: as §1

[19] = tested on: RARb:RXRa (NR concentration 270 nM, RXRa partner concentration 90 nM)
Method in brief: as §1

[20] = tested on: PPARg:RXRa (NR concentration 180 nM, RXRa partner concentration 90 nM)
Method in brief: as §1

Sequence	PBM binding z-score [1]	PBM binding z-score [2]	PBM binding z-score [3]	PBM binding z-score [4]	PBM binding z-score [5]	PBM binding z-score [6]	PBM binding z-score [7]	PBM binding z-score [8]	PBM binding z-score [9]	PBM binding z-score [10]	PBM binding z-score [11]	PBM binding z-score [12]	PBM binding z-score [13]	PBM binding z-score [14]	PBM binding z-score [15]	PBM binding z-score [16]	PBM binding z-score [17]	PBM binding z-score [18]	PBM binding z-score [19]	PBM binding z-score [20]
GGAACGGGGGCATTCGAGTTGATAGCATGGCGAT	3.01	4.03	0.603	4.98	6.54	3.99	4.08	1.54	3.65	3.24	5.37	8.85	10.9	1.37	5.15	3.02	2.94	0.259	2.9	–
CGAACTAGGTCCTTGACAGGACAGTGAATAGTAA	-0.28	-0.522	0.156	-0.566	-0.907	0.107	0.252	-0.201	-0.145	3.56	2.67	-0.17	0.14	-0.238	-0.527	-0.0323	-0.228	-0.233	-0.0437	–
CAAACTAGGTCACGAAAGGTCAAAATCGAATGAC	7.3	8.11	7.47	7.37	2.57	6.41	8.29	6.67	8.42	8.56	8.77	2.54	2.48	5.97	6.92	3.06	7.6	4.93	5.41	–
CAAACTAGGTCAAAGGTCAAGGTCGAGCCAACCA	8.28	7.09	5.12	6.8	2.23	7.68	11.5	15.3	14.1	9.03	9.29	6.79	5.8	7.67	7.26	1.52	8.89	3.88	5.76	–
ACTCGGAGGACAGAGGTCAGAGCTACGCCAGTGA	2.85	3.27	0.56	2.62	-0.0333	3.83	4.96	2.62	4.8	0.205	2.43	-0.153	-0.704	1.89	3.17	0.328	3.9	0.568	3.57	–
ACTAGGAGGACAAAGGTCAGAGCTACGCCAGTGA	4.32	4.18	1.5	3.58	0.612	5.33	8.36	7.87	8.99	2.03	4.63	0.268	-0.394	4.52	3.9	0.46	5.08	2.86	4.54	–
CCTACTGGGCCAAGGTCATAGATCAGTCAAAGCA	2.72	2.93	0.673	2.72	-0.469	4.19	4.41	2.23	3.84	3.5	4.88	0.145	-0.588	2.21	3.28	0.536	4.12	0.339	3.23	–
CCTTACGGGTCTAGGTTATAGCACGGGTGGTACG	-0.122	-0.0116	0.0619	-0.517	-0.281	0.0671	-0.00243	-0.428	-0.39	-0.763	0.098	-1.1	-0.738	-0.385	-0.387	-0.0571	0.0446	-0.0691	0.467	–
TGGCCTAGGTCATGGGCCAGTATACCACGCGAAC	4.4	2.91	-0.382	1.57	-1.26	3.93	3.6	0.481	2.22	0.46	2.6	0.17	-0.783	0.937	1.04	-0.935	2.31	-0.155	3.82	–
ACTAGCAGGCCAAAGGTCACTCAAGATTAGTCCG	4.72	4.93	2.36	4.8	0.456	6.05	8.65	8.65	9.39	2.74	5.44	-0.0674	0.109	1.96	5.11	0.886	5.72	0.747	4.81	–
CGTCCAAGGTCAATTCTAGGTCAGTGAAAGCATT	6.85	5.63	3.88	4.73	2.2	5.01	4.59	1.17	3.25	3.48	4.72	0.615	0.0326	7.64	4.96	1.82	6.11	1.9	5.19	–
CCTGCTAGGACAATGGTCAGCTAAAGCAGCTCGC	-0.67	-0.803	-0.499	-0.869	-1.1	-0.776	1.2	-0.505	0.711	0.194	-0.56	-1.25	-2.24	-1.14	-0.961	-0.715	-0.928	-0.846	0.219	–
GCATACGGGTCAAAGGTTATAGCATGAATAGAAT	7.92	5.85	0.463	5.74	0.733	7.06	9.95	10.1	11.7	4.64	6.5	1.34	2.31	3.95	6.29	0.519	8.51	0.512	4.49	–
CCTCCAAGGTCATAGGAGGTCAGTGAAGACAGAT	7.3	7.45	4.84	6.24	0.899	5.85	5.88	2.47	4.29	2.72	4.01	1.58	0.448	4.5	6.72	4.74	5.96	2.34	5.09	–
CAAACTAGGTCAAGGTCAAATTCGGTTTGTGCCA	6.94	5.69	5.04	5.06	2.23	6.07	7.8	6.71	8.35	8.72	8.78	2.45	3.07	4.71	5.45	2.83	5.82	2.26	5.09	–
CAAACTAGGTCAAGAGGTCAAAGGCCGCTTCCCG	7.41	6.17	5.69	5.21	1.49	6.45	8.47	7.55	9.13	8.35	8.52	6.15	3	8.5	6.37	2.72	8.18	4.57	5.58	–
CAAACTAGGTCAAAGGTCAGAGTCGAGCCAACCA	7.83	6.32	3.45	6.4	1.62	7.34	11.1	13.1	13.7	8.97	9.43	6.85	6.78	5.97	6.67	1.28	8.46	3.04	5.44	–
CTAACTAGGTCACGAAAGGTCAAAGTCGAATGAC	7.37	8.22	7.7	7.44	2.3	6.57	8.24	7.33	8.68	8.88	9.03	2.32	2.06	5.96	6.97	3.14	7.47	2.75	5.6	–
CCTTACGGTTCACTGACAGGTTATAGCATTTGGA	1.66	2.43	1.04	1.89	0.471	2.33	1.08	0.683	0.771	0.62	0.00685	0.829	0.643	1.64	2.14	0.911	2.41	1.71	1.16	–
ACTTACGGGTCAACGAAGTTATAGCACGCGTATA	6.23	4.01	0.164	3.62	0.73	5.47	4.81	1.85	3.63	2.94	3.94	2.05	3.18	2.32	3.73	0.0102	4.15	0.443	4.15	–
CATACACGGTCAGCTAGGCCAGAGTAGGGACGGC	0.00236	0.294	-0.0294	-0.523	0.421	-0.409	-0.257	-0.34	-0.382	-0.275	0.556	0.102	0.44	0.0796	-0.388	-0.264	-0.295	0.385	2.49	–
CTAACTAGGTCAAGGTCAAAGTCGGTTTGTGCCA	6.55	5.3	4.54	4.54	1.41	6.04	7.82	7.09	8.36	8.82	8.88	2.1	2.34	2.99	5.04	1.89	4.65	0.786	5	–
TCATATAGGTAATAAAGGTGAAAGTCGGCATCTA	1.82	2.15	0.741	1.79	0.336	3.1	4.44	4.71	4.65	3.99	3.74	0.942	1.43	2.01	1.34	0.488	2.02	1.77	1.6	–
AGTCAAAGTTCAGGACGAGGTAAAGTAAAGCACG	4.27	3.89	1.34	1.9	0.465	3.54	4.89	1.9	4.21	0.127	1.81	0.318	0.49	2.36	2.86	1.28	2.84	1.52	4.33	–
CGTCCAACGTCAAGGTCAGTGAAAGAGACTCGAA	1.22	1.12	-0.198	1.28	-0.439	2.04	0.216	-0.429	-0.211	-0.074	-0.0705	-0.79	-0.354	1.13	1.59	0.288	1.99	0.37	3.35	–
TCTCGGAGGACACGAAGGTCAAAGCTTTCCAGAG	2.68	2.91	2.05	2.91	-0.25	–	2.53	2.73	2.51	1.76	1.71	-0.973	-1.26	1.25	3.68	2.71	3.62	0.304	3.66	1.14
CGTCCAAGGTCAAGGTCACTGAAAGAGACTCGAA	8.15	6.19	2.24	5.23	0.938	–	6.98	4.14	5.87	3.94	5.37	1.81	0.436	3.85	5.68	1.6	6.16	1.64	–	7.36
CCGACTGGGGCAAAGGTTACGATACTCAGTACGA	1.82	1.6	-0.076	2	-1.04	5.62	9.56	9.53	11.7	4.56	6.38	0.809	0.584	4	2.51	-0.536	4.39	-0.413	2.57	–
TATACAGGGTCAAAGGGCAGAGTACGAATGTCGA	7.38	6.55	3.16	5.44	3.33	6.52	8.53	7.25	8.56	2.92	5.52	3.49	2.57	2.97	5.21	1.62	–	1.6	4.84	–
CGTCCAAGGTCAAAGGTCAGGGAAGAGATGACGG	8.68	6.78	3.32	6.96	1.53	–	9.03	8.32	9.6	3.65	6.24	1.42	0.451	3.19	7	1.61	8.27	2.57	–	11
